Measurements taken from PubChem BioAssay (EPA / NIEHS).
Calls of active or inactive are those of the source. Rule for the calls: active = hit-call score of the fitted dose curve at least 0.9, where 1 is the maximum; inactive = score below 0.9.

read-out: Alpha-fetoprotein (AFP) gene, AFP (gene 174); test: LTEA_HepaRG_AFP: Life Technologies and Expression Analysis (LTEA) Assay for Alpha-fetoprotein (AFP) gene using HepaRG (AID 2283472); conditions: mRNA level, 48 h; actives raise or lower the signal;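 for AC50: AFP transcript by TaqMan qRT-PCR normalized to ACTB GAPDH and POLR2A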
Protocol: It is a marker of Undifferentiated hepatocyte.Data from the assay component LTEA_HepaRG_AFP was analyzed into 1 endpoint. This assay endpoint, LTEA_HepaRG_AFP, was analyzed with bidirectional fitting relative to DMSO as the negative control and baseline of activity. Using a type of inducible reporter, measures of mRNA induction for gain or loss-of-signal activity can be used to understand regulation of transcription factor activity. To generalize the intended target to other relatable targets, this assay endpoint is annotated to the background measurement intended target family, where the subfamily is assay control.
A total of 1060 chemcials from the ToxCast library were tested in eight-point concentration-response experiments. Cell culture and cytotoxicity assays were conducted at Thermo Fisher Scientific's Custom Services facility (Madison, WI). A single lot of human HepaRG cells (Thermo Fisher Scientific, Frederick, MD) was used for the cell culture experiments. 96-well format collagen type I coated plates of human HepaRG cells were prepared using established methods. Briefly, cryopreserved HepaRG cells were thawed, plated at a density of approximately 100,000 cells/well in HepaRG Thaw, Plate, and General Purpose media (HPRG770, Thermo Fisher Scientific), and incubated for 48 hours. 0.5% DMSO was selected as vehicle control to balance the requisite need of DMSO in HepaRG cultures to maintain differentiation (for example, baseline metabolism, proportions of hepatocytes vs. cholangiocytes), while enabling further hepatic receptor pathway activation (for example, PXR and CAR) in response to chemical exposure. 48 hours after plating, the culture medium was replaced with HepaRG Serum-Free Incudtion Media. Cells were exposed to each test chemical in duplicate and maintained in CO2 incubators for another 48 hours. Chemical plates were thawed to room temperature and 200x concentrations of treatment groups were prepared. 8-point conentration-reponse curves were made with the highest exposure at 100 uM, followed by half-log dilutions, all in 0.5% DMSO. Each test plate contained variouse controls, induction positive controls (1mM phenobarbital), cytotoxicity positive controls ([…] aflatoxin B1), vehicle controls (0.5% DMSO), and total lysis controls (0.5% DMSO). Cell morphology images were taken using an Essen IncuCyte FLR automated microscope, with six 96-well plates imaged in about 24 minutes. Images were captured and exported and JPEG files. Spent culture media was transfered to black-well plates for the LDH assay, and remaining media was sorted at -80 C for later use. Cells were treated with RLT buffer and frozen until shipped for gene expression analysis. Total RNA was isolated from the cell suspension in 75 uL of Buffer RLT (Qiagen, Germantown, MD 20874) by Quintiles/Expression Analysis (Durham, NC) using a custom isolation procedure. Total RNA from each plate well was transferred to a preamplification plate. Fluidigm's 96.96 Dynamic ArrayTM (Fluidigm, Amsterdam, the Netherlands) technology was used for gene expression analyses by quantitative reverse transcription polymerase chain reaction (qRT-PCR, performed by Quintiles/Expression Analysis, Durham, NC)89. Standard TaqManTM Assays (Applied Biosystems/ThermoFisher Scientific, Foster City, CA) were used to assess the expression of 93 genes selected based on their selectivity and sensitivity to important hepatic receptors known to be modulated by environmental chemicals; importance in human hepatocyte functionality; and hepatotoxicity. Three "housekeeping" endogenous control genes were also included and used for normalization: actin beta (ACTB), Glyceraldehyde 3 phosphate dehydrogenase (GAPDH) and RNA Polymerase II Subunit A (POLR2A). qRT-PCR was conducted according to the manufacturer's protocol.

Q: `CCCCCCCC(=O)O` was tested. Which outcome did it give?
A: The outcome was “inactive”.

Q: With `OCCC(F)(F)C(F)(F)C(F)(F)C(F)(F)C(F)(F)C(F)(F)F` as the molecule, how does the outcome read?
A: The outcome was “inactive”.

Q: How did the outcome turn out when `Cc1cc(C)c(O)c(C)c1` was run?
A: The outcome was “inactive”.

Q: `CC(C)(C)c1cccc(C(C)(C)C)c1O` was tested. Which outcome did it give?
A: Its outcome is “inactive”.

Q: For `C#C[C@]1(O)CC[C@H]2[C@@H]3CCC4=CC(=O)CC[C@@H]4[C@H]3CC[C@@]21C`, which outcome is on record?
A: Its outcome is “inactive”.

Q: For `NC(=O)N(O)[C@@H]1C=C[C@H](Oc2cccc(Oc3ccc(F)cc3)c2)C1`, which AC50 is on record?
A: Its AC50 is 20.2 µM (active).

Q: Which AC50 does the source give for `CC(=O)NC1(c2cccc(F)c2)CCN(CC[C@@]2(c3ccc(Cl)c(Cl)c3)CN(c3ccccc3)C(=O)CO2)CC1` here?
A: Its AC50 is 13.1 µM (active).

Q: `CC(O)CO` (stereo not given) was tested. Which outcome did it give?
A: Its outcome is “inactive”.

Q: `COCC(C)O` (stereo not given) was tested. Which outcome did it give?
A: The outcome was “inactive”.

Q: Which outcome does the source give for `ClC1=C(Cl)C(Cl)(Cl)C(Cl)=C1Cl` here?
A: Its outcome is “inactive”.

Q: Which outcome does the source give for `CC[C@H](c1ccc(O)cc1)[C@@H](CC)c1ccc(O)cc1` here?
A: Its outcome is “inactive”.

Q: `CC(C)(C)CC(C)(C)c1ccc(O)c(-n2nc3ccccc3n2)c1` was tested. Which outcome did it give?
A: The outcome was “inactive”.

Q: Which outcome does the source give for `CCCCOCCO` here?
A: The outcome was “inactive”.

Q: For `CN1CCN(c2ccccc2/C=C2\SCCN(c3ccc(Cl)c(Cl)c3)C2=O)CC1`, which AC50 is on record?
A: Its AC50 is 11.5 µM (active).

Q: With `CCCCC(CC)COC(=O)CCCCC(=O)OCC(CC)CCCC` (stereo not given) as the molecule, how does the outcome read?
A: The outcome was “inactive”.

Q: `COc1ccc([N+](=O)[O-])cc1N` was tested. Which outcome did it give?
A: The outcome was “inactive”.

Q: With `Cc1oc(-c2ccccc2)nc1CCOc1ccc(C[C@H](Nc2ccccc2C(=O)c2ccccc2)C(=O)O)cc1` as the molecule, how does the outcome read?
A: Its outcome is “inactive”.

Q: How did the outcome turn out when `OC1CCCCC1` was run?
A: Its outcome is “inactive”.

Q: `CC(C)CCCCCCOC(=O)CCCCC(=O)OCCCCCCC(C)C` was tested. Which outcome did it give?
A: Its outcome is “inactive”.

Q: For `CCCOC(=O)c1ccc(O)cc1`, which outcome is on record?
A: Its outcome is “inactive”.

Q: For `Nc1cccc2c(N)cccc12`, which outcome is on record?
A: Its outcome is “inactive”.

Q: With `O=C(O)c1ccccc1C(c1ccc(O)cc1)c1ccc(O)cc1` as the molecule, how does the outcome read?
A: The outcome was “inactive”.

Q: For `Oc1cc2ccccc2c2ccccc12`, which outcome is on record?
A: The outcome was “inactive”.

Q: For `CCN(CC)CCNc1ccc(CNC=O)c2sc3ccc(OC)cc3c(=O)c12`, which AC50 is on record?
A: The AC50 was 11.5 µM (active).

Q: Which outcome does the source give for `OCCC(F)(F)C(F)(F)C(F)(F)C(F)(F)C(F)(F)C(F)(F)C(F)(F)C(F)(F)F` here?
A: The outcome was “inactive”.

Q: Which outcome does the source give for `CCOC(=O)CC(O)(CC(=O)OCC)C(=O)OCC` here?
A: Its outcome is “inactive”.

Q: For `NC(=O)N1C(=O)C(C(=O)c2cc(Cl)cs2)c2cc(F)c(Cl)cc21` (stereo not given), which outcome is on record?
A: The outcome was “inactive”.

Q: How did the outcome turn out when `CCCCCCCCCCCCN1CCCC1=O` was run?
A: Its outcome is “inactive”.

Q: How did the outcome turn out when `CC[C@H](C)[C@@H](C(=O)O)n1sc2ccccc2c1=O` was run?
A: The outcome was “inactive”.

Q: With `CCCCC(CC)COC(=O)CCCCC(=O)OCc1ccccc1` (stereo not given) as the molecule, how does the outcome read?
A: The outcome was “inactive”.

Q: How did the AC50 turn out when `c1ccc2cc3c(ccc4ccccc43)cc2c1` was run?
A: The AC50 was 25.9 µM (active).

Q: `OC1CCC(C2CCCCC2)CC1` (stereo not given) was tested. Which outcome did it give?
A: The outcome was “inactive”.

Q: Which outcome does the source give for `CCCCCCCCOC(=O)CCCCCCCCC(=O)OCCCCCCCC` here?
A: The outcome was “inactive”.

Q: `C[C@@H]1C[C@H]2[C@@H]3CCC4=CC(=O)C=C[C@]4(C)[C@@]3(F)[C@@H](O)C[C@]2(C)[C@@]1(O)C(=O)COP(=O)(O)O` was tested. Which outcome did it give?
A: The outcome was “inactive”.

Q: With `CN1CCC[C@H]1c1cccnc1` as the molecule, how does the outcome read?
A: The outcome was “inactive”.

Q: Which outcome does the source give for `CCC(=C(c1ccc(O)cc1)c1ccc(OCCN(C)C)cc1)c1ccccc1` here?
A: Its outcome is “inactive”.

Q: `CC(=O)CC(C)(C)O` was tested. Which outcome did it give?
A: The outcome was “inactive”.

Q: `CCC(C)(C)C1CCC(O)CC1` (stereo not given) was tested. Which outcome did it give?
A: Its outcome is “inactive”.

Q: Which AC50 does the source give for `CCCCCCCCCCCCc1ccccc1S(=O)(=O)O` here?
A: Its AC50 is 80 µM (active).

Q: `Oc1cccc(O)c1` was tested. Which outcome did it give?
A: Its outcome is “inactive”.
